The text below walks through data of PubChem BioAssay (NCI).

Assay in all cases: NCI-60 one-dose screen, 48 h (100 = growth as untreated, 0 = no growth, -100 = all killed)
One assay relates to T-47D breast. As to conditions: 10 µM unless noted.
A further assay concerns BT-549 breast. Particulars: 10 µM unless noted.
The test system of a further assay is MDA-MB-435 melanoma. Particulars: 10 µM unless noted.
The next assay relates to SW-620 colon. As to conditions: 10 µM unless noted.
A further assay relates to MCF7 breast. As to conditions: 10 µM unless noted.
A further assay concerns HCT-116 colon. Particulars: 10 µM unless noted.
Another assay deals with HCC-2998 colon. Particulars: 10 µM.
Another assay has as its system KM12 colon. As to conditions: 10 µM unless noted.

Compounds without any hit were thinned out: in the full panel of roughly 83,000, 20% have a hit.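 Cell lines were cultured in 96-well plates, exposed to a single compound concentration, and assessed for percent growth 48 hours later.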 Unmarked numbers belong to inactive results. Activity calls are given as the source filed them. The calls were made as follows: active = growth percent below 10; inactive = the rest.

Consider `Cc1cc(Oc2ccccc2)ccc1Nc1ncnc2ccc(-c3cnc(Cl)c(NS(C)(=O)=O)c3)cc12`, for which the growth with T-47D breast is -22.4% (active); in the assay on BT-549 breast, -0.502% (active); with MDA-MB-435 melanoma it was 17.9%; in the assay with SW-620 colon it was 38.8%; in the assay on MCF7 breast, 9.35% (active); in the assay with HCT-116 colon, 22.9%. In addition, the growth in the assay with HCC-2998 colon is 25.7%; in the assay on KM12 colon, 34.5%.
Consider `CCCC(=O)OCC1OC(n2cnc3c(=S)nc[nH]c32)C(OC(=O)CCC)C1OC(=O)CCC` (configuration not stated), for which the growth in the assay with T-47D breast is 36.5%; with BT-549 breast it was 45.5%; in the assay with MDA-MB-435 melanoma, 38%; with SW-620 colon, 38.1%; with MCF7 breast, 24.2%; with HCT-116 colon, 35.9%. For the same compound, the growth with HCC-2998 colon was 2.11% (active); with KM12 colon, 43.3%.
For the compound `O=C(CNc1nc(-c2ccc(Cl)cc2)cs1)Nc1ccc(-c2nc3ccccc3s2)cc1`, the growth is 56.1% with T-47D breast; 107% in the assay with BT-549 breast; 104% in the assay on MDA-MB-435 melanoma; 99.9% in the assay with SW-620 colon; 29.9% in the assay with MCF7 breast; 95.5% in the assay on HCT-116 colon. In addition, the growth with HCC-2998 colon is 97.5%; with KM12 colon, 99%.
As to `O=C(Cn1ccc2ccccc21)Nc1ccc(-c2nc3ccccc3s2)cc1`, the growth is 90.6% in the assay with T-47D breast; 105% in the assay with BT-549 breast; 104% in the assay on MDA-MB-435 melanoma; 106% in the assay on SW-620 colon; 38.2% in the assay with MCF7 breast; 102% in the assay on HCT-116 colon. Further, the growth was 103% in the assay on HCC-2998 colon and 106% with KM12 colon.
In the case of `CC[n+]1c(/C=C/C=C2\N(C)c3ccccc3C2(C)C)sc2ccccc21`, the growth in the assay on T-47D breast was 4.61% (active); in the assay with BT-549 breast, -2.69% (active); in the assay on MDA-MB-435 melanoma, 4.07% (active); with SW-620 colon, 17%; in the assay on MCF7 breast, -26.9% (active); in the assay with HCT-116 colon, 7.25% (active). In addition, the results for the growth with HCC-2998 colon and in the assay with KM12 colon were 32.2% and 3.17% (active), respectively.
On to `COc1cc(NC2CCC(=O)N2c2ccc(Cl)cc2Cl)cc(OC)c1OC` (configuration not stated), for which the growth with T-47D breast is 98.3%; with BT-549 breast it was 109%; in the assay with MDA-MB-435 melanoma, 94.9%; in the assay on SW-620 colon it was 96.8%; in the assay on MCF7 breast, 96.6%; in the assay with HCT-116 colon, 97.1%. Also, the results for the growth with HCC-2998 colon and with KM12 colon were 95.7% and 97.7%, respectively.
Regarding `Cc1ccsc1C(NC(=O)c1ccccc1)c1cc(Cl)c2cccnc2c1O` (configuration not stated), the growth in the assay with T-47D breast was 24.1%; with BT-549 breast, 35.4%; in the assay with MDA-MB-435 melanoma, 30.5%; with SW-620 colon, 18.8%; with MCF7 breast it was 21.8%; in the assay with HCT-116 colon, 13.7%. In addition, the figures for the growth in the assay on HCC-2998 colon and in the assay with KM12 colon were 45% and 22%, respectively.
With `CCOC(=O)C1=C(C)N=C2Sc3cc(OC(F)(F)F)ccc3N2[C@H]1c1ccccn1`, the growth was 25.1% in the assay on T-47D breast; 59.4% in the assay on BT-549 breast; 51.1% in the assay on MDA-MB-435 melanoma; 23.6% in the assay with SW-620 colon; 41.3% in the assay on MCF7 breast; 24.2% in the assay with HCT-116 colon. The growth in the assay on HCC-2998 colon is 69.4%; in the assay on KM12 colon, 32.3%.
As to `Nc1cc(C(F)(F)F)c(-c2cc(N3CCOCC3)nc(N3CCOCC3)n2)cn1`, the growth in the assay with T-47D breast is -42.9% (active); in the assay with BT-549 breast it was -2.66% (active); in the assay with MDA-MB-435 melanoma it was -62.3% (active); in the assay with SW-620 colon, 0.981% (active); with MCF7 breast it was -7.62% (active); with HCT-116 colon, -25.4% (active). The growth with HCC-2998 colon is -52.9% (active); in the assay with KM12 colon, -1.19% (active).
With `COc1cccc(NC(=O)Nc2ccc(Nc3ncnc4sc5c(c34)CCN(C(=O)CCl)C5)cc2)c1`, the growth in the assay with T-47D breast is 86.6%; in the assay on BT-549 breast it was 99.1%; with MDA-MB-435 melanoma, 109%; with SW-620 colon it was 102%; in the assay on MCF7 breast, 87.3%; in the assay on HCT-116 colon, 93.5%. Besides, the growth was 115% in the assay on HCC-2998 colon and 98.1% in the assay with KM12 colon.
As to `C#Cc1cccc(Nc2ncnc3cc(OC)c(OCCCCCCC(=O)NO)cc23)c1`, the growth was -24.4% (active) in the assay with T-47D breast; -7.81% (active) with BT-549 breast; -28.1% (active) in the assay with MDA-MB-435 melanoma; -22.6% (active) in the assay with SW-620 colon; 8.28% (active) in the assay with MCF7 breast; -27.4% (active) with HCT-116 colon. In addition, the growth in the assay on HCC-2998 colon is -53.5% (active); in the assay with KM12 colon, 5.62% (active).
With `Cc1nc2cc(-c3nn(C(C)C)c4ncnc(N)c34)ccc2o1`, the growth in the assay with T-47D breast was -39.9% (active); with BT-549 breast, -14.5% (active); with MDA-MB-435 melanoma, -20.5% (active); in the assay on SW-620 colon, 2.48% (active); in the assay with MCF7 breast it was -4.42% (active); in the assay with HCT-116 colon it was 7.77% (active). Moreover, the figures for the growth in the assay with HCC-2998 colon and with KM12 colon were -8.93% (active) and 0.531% (active), respectively.
As to `CC(C)(C)c1nc(-c2cccc(NS(=O)(=O)c3c(F)cccc3F)c2F)c(-c2ccnc(N)n2)s1`, the growth with T-47D breast was 92.6%; in the assay with BT-549 breast, 118%; in the assay with MDA-MB-435 melanoma, 87.3%; in the assay with SW-620 colon, 73.3%; with MCF7 breast it was 79.7%; with HCT-116 colon, 48.1%. Moreover, the growth in the assay with HCC-2998 colon was 85.1%; in the assay on KM12 colon, 44.6%.
For `Cn1cnc(-c2cc3nccc(Oc4ccc(NC(=S)NC(=O)Cc5ccccc5)cc4F)c3s2)c1`, the growth is 65.8% in the assay with T-47D breast; 77.3% with BT-549 breast; 93.2% in the assay on MDA-MB-435 melanoma; 76.7% with SW-620 colon; 79.5% with MCF7 breast; 78.8% with HCT-116 colon. In addition, the results for the growth in the assay with HCC-2998 colon and in the assay on KM12 colon were 104% and 21.8%, respectively.
